Records with an inconclusive call do not appear. Calls of active or inactive are those of the source. The calls were made as follows: active = hit-call score of the fitted dose curve at least 0.9, where 1 is the maximum; inconclusive = response in the unintended direction; inactive = score below 0.9.
What follows are compounds tested against human Retinoic Acid Receptor gamma (RARg), RARG (gene 5916) (UniProt P13631) (assay: ATG_RARg_TRANS: Attagene TRANS-FACTORIAL HepG2 Assay for human Retinoic Acid Receptor gamma (RARg) (AID 2283009)).
Description: ATG_TRANS is a cell-based, multiplexed-readout assay that uses HepG2, a human liver cell line, with measurements taken at 24 hours after chemical dosing in a 24-well plate.ATG_RARg_TRANS is one of 30 assay component(s) measured or calculated from the ATG_TRANS assay. It is designed to make measurements of mRNA induction, a form of inducible reporter, as detected with fluorescence intensity signals by Reverse transcription polymerase chain reaction (RT-PCR) and Capillary electrophoresis technology.Data from the assay component ATG_RARg_TRANS was analyzed into 1 assay endpoint. This assay endpoint, ATG_RARg_TRANS, was analyzed in the positive analysis fitting direction relative to DMSO as the negative control and baseline of activity. Using a type of inducible reporter, measures of mRNA for gain-of-signal activity can be used to understand the reporter gene at the transcription factor-level as they relate to the gene RARG. Furthermore, this assay endpoint can be referred to as a primary readout, because this assay has produced multiple assay endpoints where this one serves a reporter gene function. To generalize the intended target to other relatable targets, this assay endpoint is annotated to the nuclear receptor intended target family, where the subfamily is non-steroidal.
Human liver HepG2 cells are transiently transfected with multiple reporter transcription units (MRTUs) in 6-well plates using FuGene 6 reagent (Roche; 3 ml FuGene/1 mg DNA). The MRTU constructs are regulated by a cis-regulating element (promoter). […] A major difference between the CIS and TRANS system is that in CIS activities of endogenous TFs are measured, whereas the TRANS assay evaluates changes in activities of exogenous, chimeric NR-Gal4 proteins. […] At the end of 24 hour incubation, total RNA was isolated using TriZol reagent (Invitrogen). The isolated RNA is then reverse-transcribed using oligo(dT) primer and Mo-MLV reverse transcriptase (Invitrogen) with DNAse I (Ambion) treatment for 30 min. The one-tenth of the produced cDNA was amplified by PCR using Taq DNA polymerase (Invitrogen) and two reporter sequence-specific primers. The PCR products were fluorescently labeled by primer extension with 6-arboxyfluorescein (6-FAM) 5'-labeled reporter sequence-specific primer (2 min at 95 C, 20 s at 68 C and 10 min at 72 C) and these products were digested with 5U of HpaI (New England Biolabs) for 2h at 37 C. […] The raw capillary electrophoresis data was processed using Attagraph software (Attagene).

Sequence of human Retinoic Acid Receptor gamma (RARg), RARG (gene 5916) (P13631 whole entry, looked up): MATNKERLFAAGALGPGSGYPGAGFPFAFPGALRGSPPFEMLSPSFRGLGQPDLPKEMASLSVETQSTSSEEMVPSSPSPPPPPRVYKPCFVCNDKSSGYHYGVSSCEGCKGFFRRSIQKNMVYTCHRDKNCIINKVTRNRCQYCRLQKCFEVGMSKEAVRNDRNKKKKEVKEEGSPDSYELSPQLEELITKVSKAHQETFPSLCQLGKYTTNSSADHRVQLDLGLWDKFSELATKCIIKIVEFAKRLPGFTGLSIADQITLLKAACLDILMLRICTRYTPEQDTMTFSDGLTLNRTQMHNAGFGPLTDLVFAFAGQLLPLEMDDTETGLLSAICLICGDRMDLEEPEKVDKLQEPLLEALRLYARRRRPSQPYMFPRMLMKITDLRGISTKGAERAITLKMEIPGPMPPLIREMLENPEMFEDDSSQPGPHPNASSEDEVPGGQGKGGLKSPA

outcome, inactive:
CCO[Si](CCCNC(N)=O)(OCC)OCC
CC(O)CC(C)(C)O (stereo not given)
CCN(CC)C(=O)c1cc(S(=O)(=O)Cc2ccccc2)c(N2CCC(c3ccccc3)CC2)cc1N(CC)CCN(C)C
CC1(C)NC(=O)N(c2ccc([N+](=O)[O-])c(C(F)(F)F)c2)C1=O
CCN(Cc1cccnc1)C(=O)c1cccc(Cl)c1[C@]1(C)C(=O)N(Cc2ccc(OC)cc2OC)c2ccc(Cl)cc21
CCCOC(=O)c1cc(O)c(O)c(O)c1
CC/C(=C(/CC)c1ccc(O)cc1)c1ccc(O)cc1
CCCCOC(=O)c1ccc(O)cc1
Cc1cccc2ccccc12
O=C(Nc1ccc(Cl)cc1)Nc1ccc(Cl)c(Cl)c1
CN(C[C@@H](CC[N+]12CCC(C3CCCCC3)(CC1)CC2)c1ccc(Cl)c(Cl)c1)C(=O)c1cc(C(F)(F)F)cc(C(F)(F)F)c1
Cc1cc2c(cc1C(F)(F)F)N(C(=O)Nc1ccc(Oc3cccnc3C)nc1)CC2
CCCCCCCCOc1ccc(C(=O)c2ccccc2)c(O)c1
COc1cccc([C@H](O)C2CCN(CCc3ccc(F)cc3)CC2)c1OC
CC[C@@H]1C[C@H](N(Cc2cc(C(F)(F)F)cc(C(F)(F)F)c2)C(C)=O)c2cc(C(F)(F)F)ccc2N1C(=O)OC(C)C
CCCCCCCCCCCC[N+](C)(C)C
CCCC(=O)OCCC(C)C
Cc1c2ccccc2c(C)c2c1ccc1ccccc12
O=C(OCCCCCCOC(=O)c1ccccc1)c1ccccc1
CCCCCCCCOC(=O)c1cc(O)c(O)c(O)c1
O=c1c(-c2ccc(O)cc2)coc2cc(O)cc(O)c12
CCCCCCCCCC(=O)O
CCCCCCCCN(C)CCCCCCCC
O=C(O)c1ccccc1-n1cc(C(=O)O)c(=O)c2cc(Nc3c(F)cc(F)cc3Cl)c(Cl)cc21
O=C(O)Cn1c(=O)n(Cc2ccc(Br)cc2F)c(=O)c2ccc(Cl)cc21
C[C@]12CC[C@@H]3c4ccc(O)cc4CC[C@H]3[C@@H]1CC[C@H]2O
CC(C)(O)c1ccc(CNC(=O)c2cccnc2Oc2ccc3nonc3c2)cc1
Clc1cc(Cl)c2c(c1)N=C1CCCCCN1C2
CCCCCCCCCCCCO
CC(C)(C)c1cc(/C=C2\SC(N)=NC2=O)cc(C(C)(C)C)c1O
OCCO
c1ccc(C[n+]2cccc3ccccc32)cc1
Cc1oc2c(NC(=O)c3c(Cl)cccc3Cl)cccc2c1C(C)(C)O
CCCCCCCC[Si](OCC)(OCC)OCC
CC(C)(c1cc(Br)c(O)c(Br)c1)c1cc(Br)c(O)c(Br)c1
